Test results: PubChem BioAssay (NCATS)
Results filed as inconclusive are left out. Active and inactive are the calls of the source. Calls follow the shape of the dose curve; as a rule, active = well fitted curve in the direction sought with a large enough effect; inconclusive = small, poorly fitted or top-dose-only effect, or another doubt; inactive = no such curve, though single readings can be large; an effect the other way counts as inactive or inconclusive.

Columns and labels:
CRL-7250 = normal cell line; test: Cytotoxic Profiling of Annotated Libraries Using Quantitative High-Throughput Screening (AID 1296008); conditions: Five cell lines viability, CellTiter-Glo ATP luminescence, 48-72 h; max response: active compounds read low; also: nearly all actives have a fitted effect of over 60% in size
Method in brief: (§1)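 Cells exposed to compounds for 48 or 72 hr at 37 degrees Celsius. Viability read as ATP-coupled luminescence with CellTiter-Glo after 10 min at room temperature.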

HaCat = test: as above; conditions: Five cell lines viability, CellTiter-Glo ATP luminescence, 48-72 h; max response: active compounds read low
Method in brief: as §1

KB-3-1 = test: as above; conditions: Five cell lines viability, CellTiter-Glo ATP luminescence, 48-72 h; max response: active compounds read low
Method in brief: as §1

NIH3T3 = test: as above; conditions: Five cell lines viability, CellTiter-Glo ATP luminescence, 48-72 h; max response: active compounds read low
Method in brief: as §1

C33A = test: Primary qHTS to identify gynecologic anti-cancer compounds using libraries of approved drugs and bioactive compounds (AID 1345084); conditions: Gynecologic cancer cell panel viability, ATPlite luminescence, 48 h; series mostly up to 57.5 µM; also: nearly all actives have a fitted effect of over 55% in size
Method in brief: (§2)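 Cytotoxicity screen measuring ATP content by luciferase luminescence. Each compound is applied at five concentrations for 48 h at 37 C with 5% CO2.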

CAOV3 = test: as above; conditions: Gynecologic cancer cell panel viability, ATPlite luminescence, 48 h; series mostly up to 57.5 µM
Method in brief: as §2

CASKI = test: as above; conditions: Gynecologic cancer cell panel viability, ATPlite luminescence, 48 h; series mostly up to 57.5 µM
Method in brief: as §2

Es-2 = test: as above; conditions: Gynecologic cancer cell panel viability, ATPlite luminescence, 48 h; series mostly up to 57.5 µM
Method in brief: as §2

HeLa = test: as above; conditions: Gynecologic cancer cell panel viability, ATPlite luminescence, 48 h; series mostly up to 57.5 µM
Method in brief: as §2

Hek293T = test: as above; conditions: Gynecologic cancer cell panel viability, ATPlite luminescence, 48 h, control line for the selectivity index; series mostly up to 57.5 µM
Method in brief: as §2

JEG-3 = test: as above; conditions: Gynecologic cancer cell panel viability, ATPlite luminescence, 48 h; series mostly up to 57.5 µM
Method in brief: as §2

OV90 = test: as above; conditions: Gynecologic cancer cell panel viability, ATPlite luminescence, 48 h; series mostly up to 57.5 µM
Method in brief: as §2
% is scaled to controls: 0 for no effect and ±100 for the full control effect.

Cc1cccc(-c2[nH]ncc2-c2ccc(F)c(-c3cnn(CCO)c3)c2)n1
inactive: max response (CRL-7250) -17.9% | max response (HaCat) 3.16% | max response (KB-3-1) -8.92% | max response (NIH3T3) -23.9% | Potency (C33A) | Potency (CAOV3) | Potency (CASKI) | Potency (Es-2) | Potency (HeLa) | Potency (Hek293T) | Potency (JEG-3) | Potency (OV90)

O=C(Nc1ccccc1C(=O)NC1CCCCNC1=O)c1cc2ccccc2s1 (stereo not drawn)
inactive: outcome (CRL-7250) | max response (HaCat) 4.7% | max response (KB-3-1) -2.87% | max response (NIH3T3) 4.3% | Potency (C33A) | Potency (CAOV3) | Potency (CASKI) | Potency (Es-2) | Potency (HeLa) | Potency (Hek293T) | Potency (JEG-3) | Potency (OV90)

CN(C)c1ccnc2sc3c(=O)n(N4CCCCCC4)cnc3c12
inactive: max response (CRL-7250) -8.13% | max response (HaCat) 1.16% | max response (KB-3-1) 7% | max response (NIH3T3) 4.09% | Potency (C33A) | Potency (CAOV3) | Potency (CASKI) | Potency (Es-2) | Potency (HeLa) | Potency (Hek293T) | Potency (JEG-3) | Potency (OV90)

C=C1CCC2[C@](C)(CCC[C@@]2(C)C=O)[C@H]1CC/C(C)=C/CO (stereo partly drawn)
inactive: max response (CRL-7250) 2.68% | max response (HaCat) 2.96% | outcome (KB-3-1) | max response (NIH3T3) 1.76% | Potency (C33A) | Potency (CAOV3) | Potency (CASKI) | Potency (Es-2) | Potency (HeLa) | Potency (Hek293T) | Potency (JEG-3) | Potency (OV90)

C=C(C(=O)O)[C@@H]1CC=C(CCC(C)=O)[C@@H](C)CC1
inactive: max response (CRL-7250) -0.888% | max response (HaCat) -4.33% | max response (KB-3-1) -14.7% | max response (NIH3T3) -3.55% | Potency (C33A) | Potency (CAOV3) | Potency (CASKI) | Potency (Es-2) | Potency (HeLa) | Potency (Hek293T) | Potency (JEG-3) | Potency (OV90)

CC(=O)O[C@@H]1CC2C(/C=C(\C)C(=O)[C@@]3(O)C[C@@H](C)[C@H](OC(=O)c4ccccc4)C3/C=C/1C)C2(C)C (stereo partly drawn)
inactive: outcome (CRL-7250) | max response (HaCat) -1.64% | outcome (KB-3-1) | max response (NIH3T3) 1.35% | Potency (C33A) | Potency (CAOV3) | Potency (CASKI) | Potency (Es-2) | Potency (HeLa) | Potency (Hek293T) | Potency (JEG-3) | Potency (OV90)

COCCCNC(=O)c1ccc(Cn2c(=O)c3ccccc3n(Cc3ccc(C(C)C)cc3)c2=O)cc1
inactive: max response (CRL-7250) -3.32% | max response (HaCat) 1.44% | outcome (KB-3-1) | max response (NIH3T3) 4.09% | Potency (C33A) | Potency (CAOV3) | Potency (CASKI) | Potency (Es-2) | Potency (HeLa) | Potency (Hek293T) | Potency (JEG-3) | Potency (OV90)

Cc1ccc(C2(C(=O)N3CCC(n4nc(-c5ccccc5)oc4=O)CC3)CC2)cc1
inactive: max response (CRL-7250) -18.3% | max response (HaCat) -7.48% | max response (KB-3-1) -8.37% | max response (NIH3T3) -1.74% | Potency (C33A) | Potency (CAOV3) | Potency (CASKI) | Potency (Es-2) | Potency (HeLa) | Potency (Hek293T) | Potency (JEG-3) | Potency (OV90)

O=C(/C=C/c1ccccc1O)O[C@@H]1O[C@H](CO)[C@@H](O)[C@H](O)[C@H]1O
inactive: max response (CRL-7250) 2.59% | max response (HaCat) -3.03% | outcome (KB-3-1) | outcome (NIH3T3) | Potency (C33A) | Potency (CAOV3) | Potency (CASKI) | Potency (Es-2) | Potency (HeLa) | Potency (Hek293T) | Potency (JEG-3) | Potency (OV90)

C[C@@H]1O[C@@H](O[C@H]2CC[C@@]3(C)C(CC[C@]4(C)C3CC=C3[C@@H]5CC(C)(C)CC[C@]5(C(=O)O[C@@H]5O[C@H](CO)[C@@H](O)[C@H](O)[C@H]5O)CC[C@]34C)[C@]2(C)CO)[C@H](O)[C@H](O[C@@H]2O[C@H](CO)[C@@H](O)[C@H](O)[C@H]2O)[C@H]1O (stereo partly drawn)
inactive: max response (CRL-7250) 1.26% | max response (HaCat) -8.27% | outcome (KB-3-1) | max response (NIH3T3) -2.37% | activity change, negative = cytotoxicity (C33A) -20.9% [at 11.6 µM] | activity change, negative = cytotoxicity (CAOV3) -0.291% [at 11.6 µM] | activity change, negative = cytotoxicity (CASKI) -6.26% [at 11.6 µM] | activity change, negative = cytotoxicity (Es-2) -0.79% [at 11.6 µM] | activity change, negative = cytotoxicity (HeLa) -1.56% [at 11.6 µM] | activity change, negative = cytotoxicity (Hek293T) -6.15% [at 11.6 µM] | activity change, negative = cytotoxicity (JEG-3) -9.27% [at 11.6 µM] | activity change, negative = cytotoxicity (OV90) -0.517% [at 11.6 µM]

CCC/C=C\C=C/CCc1cc(O)c([C@@H]2O[C@H](CO)[C@@H](O)[C@H](O)[C@H]2O)c(O)c1C(=O)OC
inactive: max response (CRL-7250) -29.4% | max response (HaCat) -26.9% | max response (KB-3-1) -7.75% | max response (NIH3T3) -3.37% | Potency (C33A) | Potency (CAOV3) | Potency (CASKI) | Potency (Es-2) | Potency (HeLa) | Potency (Hek293T) | Potency (JEG-3) | Potency (OV90)

Cc1cn2c(n1)Cc1ccc(Cl)cc1C(c1ccc(N)cc1)=N2
inactive: max response (CRL-7250) -3.82% | max response (HaCat) 1.21% | max response (KB-3-1) 1.16% | max response (NIH3T3) -15.7% | Potency (C33A) | Potency (CAOV3) | Potency (CASKI) | Potency (Es-2) | Potency (HeLa) | Potency (Hek293T) | Potency (JEG-3) | Potency (OV90)

COc1ccc(CCc2nc3cc(-c4c(C)noc4C)ccc3n2CC(C)N2CCOCC2)cc1Cl (stereo not drawn)
inactive: max response (CRL-7250) -13.4% | max response (HaCat) -1.2% | max response (KB-3-1) 0.0649% | max response (NIH3T3) -17.1% | Potency (C33A) | Potency (CAOV3) | Potency (CASKI) | Potency (Es-2) | Potency (HeLa) | Potency (Hek293T) | Potency (JEG-3) | Potency (OV90)

C=CC1(C)CC(O)C(C(=C)C(=O)OC)C(O)C1C(=C)CO (stereo not drawn)
inactive: max response (CRL-7250) -28% | max response (HaCat) -2.8% | max response (KB-3-1) 0.16% | max response (NIH3T3) -4.78% | Potency (C33A) | Potency (CAOV3) | Potency (CASKI) | Potency (Es-2) | Potency (HeLa) | Potency (Hek293T) | Potency (JEG-3) | Potency (OV90)
